Several values for one entry are separate records, joined by “and”; a condition that tells them apart may be missing. Equal values may be shown once. Records with an inconclusive call do not appear. Activity calls are given as the source filed them. Unless noted, the call rests on the fitted dose curve; in most records, active means well fitted curve in the direction sought with a large enough effect in the repeat runs; inconclusive means weak or mixed curves; inactive means flat fitted curve, though single readings scatter.
Legend:
[1] = qHTS assay to test for compound auto fluorescence at 535 nm (green) in HEK293 cells (AID 720680); conditions: green autofluorescence 485/535 nm; series mostly up to 91.3 µM
[2] = qHTS assay to test for compound auto fluorescence at 460 nm (blue) in HEK293 cell free culture (AID 720681); conditions: cell-free medium, autofluorescence 405/460 nm (blue); series mostly up to 91.3 µM
Procedure, shortened: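 Blue fluorescence (Ex 405/Em 460 nm, triamterene-equivalent) was read immediately after pin transfer of compound or DMSO into medium (DMEM, 10% FBS) without cells.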

[3] = qHTS assay to test for compound auto fluorescence at 535 nm (green) in HEK293 cell free culture (AID 720682); conditions: cell-free medium, green autofluorescence 485/535 nm, hits give high values; series mostly up to 91.3 µM
Procedure, shortened: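 Green-channel intensity (Ex/Em 485/535 nm) was recorded from compound-treated wells containing only DMEM with 10% FBS. Fluorescein provided the equivalency standard.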

[4] = qHTS assay to test for compound auto fluorescence at 590 nm (red) in HEK293 cell free culture (AID 720683); conditions: cell-free medium autofluorescence, Ex540/Em590 red; series mostly up to 91.3 µM
Procedure, shortened: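 Red-channel autofluorescence of compounds in culture medium (DMEM, 10% FBS), no cells, measured at 540/590 nm. Rose Bengal sodium is the reference fluorophore for equivalence.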

[5] = qHTS assay to test for compound auto fluorescence at 590 nm (red) in HepG2 cell free culture (AID 720684); conditions: cell-free medium autofluorescence, red 540/590 nm; series mostly up to 91.3 µM
Procedure, shortened: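 Cell-free; medium MEM + 10% FBS; compound or DMSO added by pintool; read Ex 540/Em 590 nm; Rose Bengal sodium as red reference fluorophore.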

[6] = qHTS assay to test for compound auto fluorescence at 460 nm (blue) in HepG2 cell free culture (AID 720685); conditions: Cell-free culture medium, blue autofluorescence 405/460 nm; series mostly up to 91.3 µM
Procedure, shortened: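 Cell-free plates of MEM plus 10% FBS received 23 nL compound or DMSO vehicle; blue-channel (405/460 nm) intensity scored against triamterene as reference fluorophore.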

[7] = qHTS assay to test for compound auto fluorescence at 535 nm (green) in HepG2 cell free culture (AID 720686); conditions: Cell-free medium, green autofluorescence 485/535 nm; series mostly up to 91.3 µM
[8] = qHTS assay to test for compound auto fluorescence at 460 nm (blue) in HepG2 cells (AID 720687); conditions: autofluorescence 405/460 nm, 1 h; series mostly up to 91.3 µM
Procedure, shortened: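 Blue-channel autofluorescence (Ex/Em 405/460 nm, triamterene-equivalent) was measured after 1 hr compound exposure at 37 C, 5% CO2. Cells were HepG2, plated overnight at 37 C in MEM plus 10% FBS.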

[9] = target: Glucocorticoid receptor (Homo sapiens) (UniProt P04150); assay: qHTS assay to identify small molecule agonists of the glucocorticoid receptor (GR) signaling pathway (AID 720691; active means well fitted activation curve with a large enough effect in the signal ratio in the repeat runs, not every such curve was filed as active; the % refers to the signal ratio; further: potency means the concentration at half of the fitted maximal effect); conditions: GR-bla HeLa, beta-lactamase reporter ratio, 18 h; series mostly up to 62.4 µM
Sequence of Glucocorticoid receptor (Homo sapiens) (P04150 whole entry, looked up): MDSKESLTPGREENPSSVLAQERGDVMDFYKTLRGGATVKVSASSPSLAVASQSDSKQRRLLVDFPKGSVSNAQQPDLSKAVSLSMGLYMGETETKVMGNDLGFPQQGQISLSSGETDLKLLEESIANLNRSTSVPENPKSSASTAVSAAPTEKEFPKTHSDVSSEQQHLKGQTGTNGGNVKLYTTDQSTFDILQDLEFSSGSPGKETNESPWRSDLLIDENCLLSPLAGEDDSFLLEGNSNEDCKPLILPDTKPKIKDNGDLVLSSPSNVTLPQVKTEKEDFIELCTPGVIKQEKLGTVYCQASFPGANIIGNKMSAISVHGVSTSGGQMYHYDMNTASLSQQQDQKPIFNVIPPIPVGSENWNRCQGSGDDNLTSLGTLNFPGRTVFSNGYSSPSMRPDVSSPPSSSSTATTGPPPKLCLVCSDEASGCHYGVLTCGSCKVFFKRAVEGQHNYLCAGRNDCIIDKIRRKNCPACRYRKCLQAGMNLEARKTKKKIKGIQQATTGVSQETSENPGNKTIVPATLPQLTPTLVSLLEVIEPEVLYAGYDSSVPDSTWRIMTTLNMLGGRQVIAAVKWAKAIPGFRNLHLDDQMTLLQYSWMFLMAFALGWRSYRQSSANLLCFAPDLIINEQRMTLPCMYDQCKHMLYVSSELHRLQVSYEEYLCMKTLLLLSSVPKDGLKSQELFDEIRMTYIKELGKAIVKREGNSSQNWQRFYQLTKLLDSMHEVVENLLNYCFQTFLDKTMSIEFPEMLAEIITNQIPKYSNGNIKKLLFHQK
Procedure, shortened: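 Agonist-mode qHTS in HeLa cells stably expressing a glucocorticoid-response-element beta-lactamase reporter. Fluorescence intensity read with FRET substrate (2 h, room temperature) after 18 h compound treatment at 37 C.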

[10] = target: Glucocorticoid receptor (Homo sapiens) (UniProt P04150); assay: qHTS assay to identify small molecule antagonists of the glucocorticoid receptor (GR) signaling pathway (AID 720692; active means well fitted inhibition curve with a large enough effect in the signal ratio in the repeat runs, not every such curve was filed as active; the % refers to the signal ratio; further: potency means the concentration at half of the fitted maximal effect); conditions: GR-bla HeLa, beta-lactamase FRET ratio, dexamethasone-stimulated, 18 h; series mostly up to 58.5 µM
Procedure, shortened: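 Inhibition of dexamethasone-driven (5 nM final) beta-lactamase expression was measured in GRE-reporter HeLa cells over 18 h at 37C. Fluorescence was read after 2 h with the B/G FRET substrate at room temperature.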

Measured: Potency

Nc1cccc(N)c1
not listed: [9] | [10]
inactive: all other assays above

Cc1cccc(C)c1O
not listed: [9] | [10]
inactive: all other assays above

C/C=C/c1ccc(O)c(OC)c1
not listed: [9] | [10]
inactive: all other assays above

COc1ccccc1NC(=O)CC(C)=O
not listed: [9] | [10]
inactive: all other assays above

COC(=O)C1CCC(C(=O)OC)CC1 (stereo not given)
not listed: [9] | [10]
inactive: all other assays above

CC(=O)/C=C/C1=C(C)CCCC1(C)C
not listed: [8] | [9] | [10]
inactive: all other assays above

COc1cc(O)c(C(=O)c2ccccc2)cc1S(=O)(=O)O
not listed: [9] | [10]
inactive: all other assays above

COc1cc(C=O)ccc1O
not listed: [9] | [10]
inactive: all other assays above

CN(C)C=O
not listed: [8] | [9] | [10]
inactive: all other assays above

CCCCNC(=O)NS(=O)(=O)c1ccc(N)cc1
not listed: [9] | [10]
inactive: all other assays above

O=C1OC(c2ccc(O)cc2)(c2ccc(O)cc2)c2ccccc21
not listed: [8] | [9] | [10]
inactive: all other assays above

C[C@]12CC[C@@H]3c4ccc(O)cc4CC[C@H]3[C@@H]1CCC2=O
not listed: [9] | [10]
inactive: all other assays above

Cc1cccc2ccccc12
not listed: [9] | [10]
inactive: all other assays above

CC(=O)OC/C=C(C)/C=C/C=C(C)/C=C/C1=C(C)CCCC1(C)C
not listed: [8] | [9] | [10]
inactive: all other assays above

C=C(C)C(N)=O
not listed: [8] | [9] | [10]
inactive: all other assays above

Nc1ccc(N=Nc2ccccc2)c(N)n1
not listed: [8] | [9] | [10]
inactive: all other assays above

O=C(O)Cc1cccc2ccccc12
not listed: [8] | [9] | [10]
inactive: all other assays above

CCCCCCCCOc1ccc(C(=O)c2ccccc2)c(O)c1
not listed: [8] | [9] | [10]
inactive: all other assays above

COCCOCCOC
not listed: [9] | [10]
inactive: all other assays above

CC1(C)O[C@@H]2[C@@H](CO[C@@]3(COS(N)(=O)=O)OC(C)(C)O[C@@H]23)O1
not listed: [8] | [9] | [10]
inactive: all other assays above

CO[C@H]1C=CO[C@@]2(C)Oc3c(C)c(O)c4c(O)c(c(/C=N/N5CCN(C)CC5)c(O)c4c3C2=O)NC(=O)/C(C)=C\C=C[C@H](C)[C@H](O)[C@@H](C)[C@@H](O)[C@@H](C)[C@H](OC(C)=O)[C@@H]1C
not listed: [8] | [9] | [10]
inactive: all other assays above

NC(=O)N1c2ccccc2C=Cc2ccccc21
not listed: [8] | [9] | [10]
inactive: all other assays above

CC(C)CC(C)CC(O)CC(C)C (stereo not given)
not listed: [9] | [10]
inactive: all other assays above

C[C@]12C=CC(=O)C=C1CC[C@@H]1[C@@H]2C(=O)C[C@@]2(C)[C@H]1CC[C@]2(O)C(=O)CO
not listed: [9] | [10]
inactive: all other assays above

O=C1CCCCCN1
not listed: [9] | [10]
inactive: all other assays above

C=CC(=O)NC(C)(C)CS(=O)(=O)O
not listed: [8] | [9] | [10]
inactive: all other assays above

OC[C@@H](O)[C@@H](O)[C@H](O)[C@H](O)CO
not listed: [9] | [10]
inactive: all other assays above

CCN(CC)CCOC(=O)c1ccc(N)cc1
not listed: [9] | [10]
inactive: all other assays above

CCn1cc(C(=O)O)c(=O)c2ccc(C)nc21
not listed: [8] | [9] | [10]
inactive: all other assays above

O=[N+]([O-])c1ccc(O)cc1
not listed: [9] | [10]
inactive: all other assays above

CN/C(=C\[N+](=O)[O-])NCCSCc1ccc(CN(C)C)o1
inactive: all assays above

CC1=NN(c2ccccc2)C(=O)C1
inactive: all assays above

COC(=O)c1ccc(O)cc1
inactive: all assays above

CC(C)=CCC/C(C)=C/CO
inactive: all assays above

C[C@]12CC[C@@H]3c4ccc(O)cc4C[C@@H](CCCCCCCCCS(=O)CCCC(F)(F)C(F)(F)F)[C@H]3[C@@H]1CC[C@@H]2O (stereo not given in full)
active: [10] 1.23 µM
inactive: all other assays above

CCCCOC(=O)CCCCCCCCC(=O)OCCCC
inactive: all assays above

C1CNCCN1
inactive: all assays above

O=c1c(-c2ccc(O)cc2)coc2cc(O)cc(O)c12
not listed: [10]
inactive: all other assays above

CCCCCCCCCCCCCC(=O)OC(C)C
inactive: all assays above

COc1ccccc1O
inactive: all assays above

CCOCCO
inactive: all assays above

OCCCc1ccccc1
inactive: all assays above

CCCCOCCOCCSC#N
inactive: all assays above

CCCCCCCCCCCCCCCCCC(=O)OCC(O)CO (stereo not given)
inactive: all assays above

Oc1cccc(O)c1
inactive: all assays above

CC(C)(C)CC(C)(C)c1ccc(O)c(-n2nc3ccccc3n2)c1
inactive: all assays above

COc1cc2c(c(OC)c1OC)-c1ccc(OC)c(=O)cc1[C@@H](NC(C)=O)CC2
not listed: [10]
inactive: all other assays above

COCC(C)N (stereo not given)
inactive: all assays above

COc1ccc(C(=O)c2ccccc2)c(O)c1
inactive: all assays above

C[C@]12C[C@H](O)[C@H]3[C@@H](CCC4=CC(=O)CC[C@@]43C)[C@@H]1CC[C@@H]2C(=O)CO
active: [9] 169 nM and 69.3 nM and 123 nM | [10] 674 nM and 390 nM
inactive: all other assays above

— PubChem BioAssay (Tox21)
